In PubChem BioAssay AID1159580 (chemical genetic matrix, 2015):
The whole screen tested about 5,500 compounds, of which about 2,000 (36%) were called active. Inconclusive results (about 18%) are left out. No stated cut-off is given here; in the data, active means normalized growth mostly below about 0.91 (no sharp cut-off); inconclusive means no clear call, values can overlap the other calls; inactive means mostly above about 0.92. The list shows a part of the results.

Experiment: chemical genetic growth profiling, strain panel (AID 1159580);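 further: tested at 20 µM; growth read once vehicle control cultures reached saturation at 30 °C; 1 = growth at the plate median or of vehicle wells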
Details: S. cerevisiae deletion strains, growth OD
[1] = locus YMR307W, strain GAS1, stronger effect = lower value

Measured: normalized growth

Nc1nc2ccc(Cl)cc2c2nc(-c3ccco3)nn12
inactive: locus YCL061C, strain MRC1 (second series), stronger effect = lower value 0.988 | locus YDR363W, strain ESC2, stronger effect = lower value 0.926 | [1] 0.969 | locus YPL055C, strain LGE1, stronger effect = lower value 0.909
active: locus YAL040C, strain CLN3, stronger effect = lower value 0.734 | locus YER002W, strain NOP16, stronger effect = lower value 0.74 | locus YNL128W, strain TEP1, stronger effect = lower value 0.632 | locus YNL175C, strain NOP13, stronger effect = lower value 0.664 | locus YNL197C, strain WHI3, stronger effect = lower value 0.81 | locus YNL224C, strain SQS1, stronger effect = lower value 0.729 | locus YOR083W, strain WHI5 (second series), stronger effect = lower value 0.473

CC(=O)O[C@@](C)(CCC=C(C)C)C1CC=C(C)CC1 (stereo partly specified)
inactive: locus YAL013W, strain DEP1, stronger effect = lower value 1.02 | locus YAL021C, strain ccr4, stronger effect = lower value 1.01 | locus YAL026C, strain drs2, stronger effect = lower value 0.989 | locus YAL030W, strain snc1, stronger effect = lower value 0.987 | locus YBL061C, strain skt5, stronger effect = lower value 0.979 | locus YBR009C, strain hhf1, stronger effect = lower value 1.01 | locus YBR021W, strain FUR4, stronger effect = lower value 1.03 | locus YBR023C, strain chs3, stronger effect = lower value 0.986 | locus YBR171W, strain sec66, stronger effect = lower value 0.981 | locus YBR229C, strain ROT2, stronger effect = lower value 1.02 | locus YBR231C, strain swc5, stronger effect = lower value 0.996 | locus YBR279W, strain paf1, stronger effect = lower value 0.987 | locus YCL011C, strain gbp2, stronger effect = lower value 0.983 | locus YCL016C, strain dcc1, stronger effect = lower value 0.996 | locus YCL029C, strain bik1, stronger effect = lower value 0.992 | locus YCL069W, strain vba3, stronger effect = lower value 0.983 | locus YCR088W, strain abp1, stronger effect = lower value 0.983 | locus YDL005C, strain med2, stronger effect = lower value 0.978 | locus YDL035C, strain GPR1, stronger effect = lower value 1.01 | locus YDL040C, strain nat1, stronger effect = lower value 0.988 | locus YDL074C, strain BRE1, stronger effect = lower value 1.03 | locus YDL101C, strain DUN1, stronger effect = lower value 1.03 | locus YDL185W, strain tfp1, stronger effect = lower value 0.988 | locus YDL192W, strain arf1, stronger effect = lower value 1 | locus YDR001C, strain nth1, stronger effect = lower value 0.991 | locus YDR069C, strain doa4, stronger effect = lower value 0.966 | locus YDR101C, strain arx1, stronger effect = lower value 0.97 | locus YDR137W, strain rgp1, stronger effect = lower value 0.976 | locus YDR159W, strain sac3, stronger effect = lower value 0.982 | locus YDR162C, strain NBP2, stronger effect = lower value 1.05 | locus YDR195W, strain ref2 0.982 | locus YDR297W, strain sur2, stronger effect = lower value 0.974 | locus YDR318W, strain mcm21, stronger effect = lower value 0.997 | locus YDR334W, strain swr1, stronger effect = lower value 0.985 | locus YDR335W, strain msn5, stronger effect = lower value 0.986 | locus YDR388W, stronger effect = lower value 0.994 | locus YDR392W, strain spt3, stronger effect = lower value 0.973 | locus YDR502C, strain sam2, stronger effect = lower value 0.978 | locus YEL003W, strain gim4, stronger effect = lower value 0.993 | locus YEL037C, strain rad23, stronger effect = lower value 0.991 | locus YEL061C, strain CIN8 (second series), stronger effect = lower value 0.978 | locus YEL061C, strain CIN8, stronger effect = lower value 1.02 | locus YER015W, strain faa2, stronger effect = lower value 0.994 | locus YER016W, strain bim1, stronger effect = lower value 0.992 | locus YER110C, stronger effect = lower value 0.985 | locus YER111C, strain swi4, stronger effect = lower value 0.981 | locus YER155C, strain BEM2 (second series), stronger effect = lower value 1.01 | locus YER155C, strain BEM2, stronger effect = lower value 1.02 | locus YER167W, strain BCK2, stronger effect = lower value 1 | locus YFR010W, strain ubp6, stronger effect = lower value 0.973 | locus YGL078C, strain dbp3, stronger effect = lower value 0.995 | locus YGL086W, strain mad1, stronger effect = lower value 0.991 | locus YGL167C, strain pmr1, stronger effect = lower value 0.991 | locus YGL173C, strain kem1, stronger effect = lower value 0.984 | locus YGL227W, strain vid30, stronger effect = lower value 0.986 | locus YGL240W, strain doc1, stronger effect = lower value 0.992 | locus YGL248W, strain PDE1, stronger effect = lower value 1.05 | locus YGL253W, strain hxk2, stronger effect = lower value 0.987 | locus YGR078C, strain PAC10, stronger effect = lower value 1.05 | locus YGR135W, strain pre9, stronger effect = lower value 1.02 | locus YGR229C, strain SMI1, stronger effect = lower value 0.998 | locus YGR252W, strain gcn5, stronger effect = lower value 1.01 | locus YHR013C, strain ard1, stronger effect = lower value 1 | locus YHR027C, strain rpn1, stronger effect = lower value 0.983 | locus YHR030C, strain SLT2, stronger effect = lower value 1.02 | locus YHR079C, strain IRE1 (second series), stronger effect = lower value 0.985 | locus YHR094C, strain hxt1, stronger effect = lower value 1 | locus YHR129C, strain ARP1, stronger effect = lower value 1.02 | locus YHR142W, strain chs7, stronger effect = lower value 0.999 | locus YHR200W, strain rpn10, stronger effect = lower value 0.992 | locus YIL066C, strain RNR3, stronger effect = lower value 1.04 | locus YIL073C, strain SPO22, stronger effect = lower value 1 | locus YIL125W, strain kgd1, stronger effect = lower value 1 | locus YIR030C, strain dcg1, stronger effect = lower value 0.992 | locus YJL092W, strain hpr5, stronger effect = lower value 0.988 | locus YJL095W, strain BCK1 (second series), stronger effect = lower value 0.998 | locus YJL095W, strain BCK1, stronger effect = lower value 1.06 | locus YJL115W, strain asf1, stronger effect = lower value 0.989 | locus YJL129C, strain trk1, stronger effect = lower value 0.981 | locus YJL134W, strain LCB3, stronger effect = lower value 1.01 | locus YJL154C, strain vps35, stronger effect = lower value 0.984 | locus YJL164C, strain tpk1, stronger effect = lower value 0.994 | locus YJL166W, strain qcr8, stronger effect = lower value 0.983 | locus YJL168C, strain set2, stronger effect = lower value 0.999 | locus YJL187C, strain SWE1 (second series), stronger effect = lower value 1.04 | locus YJL187C, strain SWE1, stronger effect = lower value 0.991 | locus YJR043C, strain POL32, stronger effect = lower value 1.04 | locus YKL009W, strain mrt4, stronger effect = lower value 0.962 | locus YKL068W, stronger effect = lower value 0.997 | locus YKL085W, strain MDH1 (second series), stronger effect = lower value 0.994 | locus YKL085W, strain MDH1, stronger effect = lower value 0.994 | locus YKL160W, strain elf1, stronger effect = lower value 0.993 | locus YKL190W, strain CNB1, stronger effect = lower value 1.01 | locus YKR001C, strain vps1, stronger effect = lower value 0.987 | locus YKR026C, strain gcn3, stronger effect = lower value 0.99 | locus YKR091W, strain srl3, stronger effect = lower value 0.982 | locus YLL001W, strain dnm1, stronger effect = lower value 0.993 | locus YLL026W, stronger effect = lower value 0.985 | locus YLL041C, strain sdh2, stronger effect = lower value 1.01 | locus YLR027C, strain aat2, stronger effect = lower value 0.985 | locus YLR039C, strain RIC1, stronger effect = lower value 1.05 | locus YLR058C, strain SHM2, stronger effect = lower value 1.04 | locus YLR102C, strain apc9, stronger effect = lower value 0.986 | locus YLR221C, strain rsa3, stronger effect = lower value 0.972 | locus YLR258W, strain gsy2, stronger effect = lower value 1.01 | locus YLR262C, strain YPT6 (second series), stronger effect = lower value 0.959 | locus YLR262C, strain YPT6, stronger effect = lower value 1.04 | locus YLR268W, strain sec22, stronger effect = lower value 1 | locus YLR320W, strain mms22, stronger effect = lower value 0.975 | locus YLR330W, strain CHS5, stronger effect = lower value 1.03 | locus YLR342W, strain FKS1 (second series), stronger effect = lower value 1.09 | locus YLR342W, strain FKS1, stronger effect = lower value 0.974 | locus YLR357W, strain rsc2, stronger effect = lower value 0.951 | locus YLR370C, strain arc18, stronger effect = lower value 0.983 | locus YLR371W, strain rom2, stronger effect = lower value 0.997 | locus YLR384C, strain iki3, stronger effect = lower value 0.973 | locus YLR418C, strain cdc73, stronger effect = lower value 0.988 | locus YML016C, strain PPZ1, stronger effect = lower value 1.02 | locus YML032C, strain rad52, stronger effect = lower value 1.01 | locus YML120C, strain ndi1, stronger effect = lower value 0.985 | locus YML124C, strain tub3, stronger effect = lower value 0.992 | locus YMR058W, strain fet3, stronger effect = lower value 0.995 | locus YMR078C, strain ctf18, stronger effect = lower value 0.971 | locus YMR125W, strain sto1, stronger effect = lower value 0.983 | locus YMR129W, stronger effect = lower value 1 | locus YMR205C, strain PFK2, stronger effect = lower value 0.988 | locus YMR223W, strain ubp8, stronger effect = lower value 1.04 | locus YMR231W, strain pep5, stronger effect = lower value 0.994 | locus YMR263W, strain SAP30, stronger effect = lower value 1.04 | [1] 1.11 | locus YNL067W, strain RPL9B, stronger effect = lower value 1.04 | locus YNL071W, strain lat1, stronger effect = lower value 0.99 | locus YNL153C, strain GIM3, stronger effect = lower value 1.04 | locus YNL209W, strain ssb2, stronger effect = lower value 0.984 | locus YNL233W, strain BNI4, stronger effect = lower value 1.04 | locus YNL248C, strain rpa49, stronger effect = lower value 0.975 | locus YNL250W, strain rad50, stronger effect = lower value 1.01 | locus YNL271C, strain bni1, stronger effect = lower value 0.998 | locus YNL298W, strain CLA4, stronger effect = lower value 0.996 | locus YNL307C, strain MCK1, stronger effect = lower value 0.996 | locus YNL322C, strain KRE1 (second series), stronger effect = lower value 0.99 | locus YNR049C, strain mso1, stronger effect = lower value 1 | locus YNR052C, strain pop2, stronger effect = lower value 0.995 | locus YOL006C, strain TOP1, stronger effect = lower value 1.14 | locus YOL012C, strain htz1 0.898 | locus YOL147C, strain pex11, stronger effect = lower value 0.984 | locus YOR001W, strain rrp6, stronger effect = lower value 0.973 | locus YOR061W, strain CKA2, stronger effect = lower value 1.03 | locus YOR069W, strain VPS5, stronger effect = lower value 1.01 | locus YOR070C, strain gyp1, stronger effect = lower value 0.982 | locus YOR080W, strain dia2, stronger effect = lower value 0.991 | locus YOR083W, strain WHI5, stronger effect = lower value 0.999 | locus YOR106W, strain vam3, stronger effect = lower value 0.975 | locus YOR136W, strain idh2, stronger effect = lower value 0.988 | locus YOR144C, strain elg1, stronger effect = lower value 0.983 | locus YOR184W, strain ser1, stronger effect = lower value 0.962 | locus YOR265W, strain rbl2, stronger effect = lower value 1 | locus YOR270C, strain vph1, stronger effect = lower value 0.915 | locus YOR290C, strain snf2, stronger effect = lower value 0.989 | locus YOR316C, strain cot1, stronger effect = lower value 1.01 | locus YPL051W, strain arl3, stronger effect = lower value 1.01 | locus YPL078C, strain atp4, stronger effect = lower value 1.02 | locus YPL106C, strain sse1, stronger effect = lower value 1 | locus YPL240C, strain hsp82, stronger effect = lower value 0.974 | locus YPL241C, strain CIN2, stronger effect = lower value 1.01 | locus YPR119W, strain clb2, stronger effect = lower value 0.997 | locus YPR141C, strain kar3, stronger effect = lower value 0.997 | locus YPR163C, strain tif3, stronger effect = lower value 1 | locus YPR167C, strain met16, stronger effect = lower value 1 | strain wtn01, stronger effect = lower value 0.987
